aSyn 5UTR act: Activators via SNCA 5'UTR binding, MLPCN | activity score, % (tested at 7.5 µM), hits read low | alpha-synuclein 5'UTR reporter, activators screen | AID 1814, 2009 | 300,000 compounds, 7.1% hits; in the data active = activity score below about -60%
An asterisk follows results filed as active. Not all results are given here.

SMILES	aSyn 5UTR act
CCN(Cc1ccc(OC)c(F)c1)C(=O)CCl	-74*
O=C(Nc1ccc(N2CCCC2)c(Cl)c1)c1ccc2c(c1)OCCO2	-78*
CC(C)(C)Cc1nnc(NC(=O)CSc2ccccc2)s1	-137*
Cc1ccc2nc(-c3ccc(NS(=O)(=O)c4ccc(F)cc4)cc3)sc2c1	-134*
CCCOc1ccc(-c2csc3nc[nH]c(=O)c23)cc1	-159*
COc1cc(SC)ccc1C(=O)OCC(=O)NC1CCCC1	-94*
Cc1ccc(C2=CSC3=NNC4(CCCCC4)NN23)cc1	-126*
CC(=O)Nc1cccc(C(=O)OCC(=O)c2ccccc2Cl)c1	-99*
O=C(N/N=C/C=C/c1ccccc1)c1cc2c(ccc3ccccc32)o1	-80*
Nc1c(-c2ccccc2)cnn1-c1ccc(C(=O)O)cc1	-130*
c1ccc(SCc2nc(-c3ccncc3)no2)cc1	-206*
CC(=O)Nc1ccc2oc(-c3cc(F)c(F)cc3Cl)nc2c1	61
COc1ccc(NC(=O)CC2CC3CCC2C3)cn1 (stereo not given)	-68*
O=C(CNCc1ccc(Cl)cc1)Nc1ccc2c(c1)OCCO2	-99*
COc1ccc(C(=O)Nc2cccc(OC(=O)c3ccco3)c2)cc1	-113*
COc1ccc(C(=O)Oc2ccc3oc(=O)sc3c2)cc1	-89*
O=C(O)Cc1sc(Nc2ccc(F)cc2)nc1-c1cccs1	-132*
CCOc1ccc(NC(=O)c2ccc3snnc3c2)cc1	-120*
COC(=O)CC(=O)CSc1nc2c(cc1C#N)CCCCC2	-62*
CCn1c(=O)c(C(=O)Nc2ccsc2C(=O)OC)c(O)c2ccccc21	-65*
Cc1ccccc1NC(=S)c1nc2ccccc2[nH]1	-145*
Cc1nc(C#N)c(N/N=C/c2c(F)cccc2Cl)o1	-62*
Cn1c(NC(=S)Nc2ccccc2)nc2ccccc21	-99*
COc1ccccc1N=C(C)C1=C(O)CC(c2ccccc2)CC1=O (stereo not given)	122
O=C(CCSc1ccccc1)N1CCOCC1	-89*
SMILES	aSyn 5UTR act
CCC1(C)Cc2ccccc2-c2nc(NCCO)n(-c3ccc(C)cc3)c(=O)c21 (stereo not given)	-63*
COc1ccc(-c2nnc(NC(=O)c3ccco3)s2)cc1	-122*
O=C(c1ccc([N+](=O)[O-])cc1)n1nc(-c2ccccc2)nc1NCc1ccccc1	-67*
CCOc1ccc2nc(NC(=O)c3cnccn3)sc2c1	-127*
CC(C)(C)n1ncc2c(=O)n(CC(=O)NC3CCCCC3)cnc21	-108*
Cc1ccc(C(=O)Cn2cnc3ccccc3c2=O)cc1C	-155*
O=Cc1c(NCc2ccco2)nc2ccccn2c1=O	-89*
Cc1cccc(NC(=O)c2cc(-c3cc(C)c(C)cc3O)n[nH]2)c1	-234*
CCN1CCN(Cc2ccc(NC(=O)c3cc(NC(=O)c4cncc(-c5cccs5)c4)cc(OC)c3)cc2C(F)(F)F)CC1	109
COc1ccc(-n2c(=S)[nH]c3cc(C(=O)Nc4ccc(C)c(F)c4)ccc3c2=O)c(OC)c1	-73*
Oc1cccc(/C=N/N=C/c2cccc(O)c2O)c1O	-70*
COc1cc(/C=C2/SC(=S)N(CC3CCCO3)C2=O)ccc1O (stereo not given)	-95*
O=C(CCCN1C(=O)/C(=C/c2ccc3c(c2)OCO3)SC1=S)Nc1cccc(C(=O)O)c1	73
COc1ccc(C2CC(c3cccs3)=Nc3ccccc3S2)cc1 (stereo not given)	-163*
CCc1ccc(/C=C\C(=O)N2CCCC2)cc1	-78*
O=C(CCc1ccccc1)Nc1cc2c(cc1Cl)OCCO2	-135*
CC(=O)NCCc1nc2cc(NC(=O)c3ccc(F)cc3)ccc2n1C	-111*
CN(C)S(=O)(=O)c1ccc(N2C(=O)CC2(/C=C/c2ccccc2)C(=O)NC2CCCC2)cc1 (stereo not given)	35
O=C(Nc1ccc2c(c1)nc1n2CCOC1)c1ccco1	-66*
Cn1c(-c2ccc(-c3ccccc3)cc2)c[nH]c1=S	-173*
O=C(Nc1ccc2c(c1)OCO2)c1ccc(Br)o1	-256*
CN1CCN(c2ccc(-c3ccnn3C(=O)Nc3ccccc3)cc2)CC1	-72*
O=C(Nc1nc2c(s1)CN(Cc1ccccc1)CC2)C1CCCC1	-82*
COc1ccccc1NC(=O)C(=O)/C=C(\O)c1ccccc1	-131*
N#C/C(=C\c1ccc(OC(=O)c2cccs2)cc1)c1nc2ccccc2[nH]1	-153*
SMILES	aSyn 5UTR act
COc1cccc(COc2ccc3ccc(=O)oc3c2)c1	-139*
Nc1nc(COc2ccc(Cl)cc2)cs1	-93*
COc1ccc(C)cc1NC(=O)c1cc2c(s1)CCC2	-143*
Cc1ccc(C(=O)NC2CCCCCC2)cc1S(=O)(=O)N1CCOCC1	-70*
C/C(=N/NC(=O)c1cc2ccccc2cc1O)c1ccco1	-64*
CCCc1cc(C(=O)Nc2cccc([N+](=O)[O-])c2)cs1	-105*
COc1ccc(C(=O)Nc2ccc(C)cn2)c(OC)c1	115
CCCCN(CC)CCNC(=O)c1cc2c(=O)n(C)c3ccccc3c2s1	-67*
COc1ccc2nc(C)cc(N/N=C/c3ccc(F)cc3)c2c1	93
CC(C)(C)C(=O)NC(=S)Nc1sc2c(c1C(N)=O)CCC2	-88*
CC(C)CCNC(=O)C(=O)NC1CCCC1	-134*
Cc1ccc2nc(NC(=O)C3CCN(S(=O)(=O)c4cnc[nH]4)CC3)sc2c1	-78*
CC(C)c1ccc(NC(=O)[C@H](Cc2c[nH]c3ccccc23)NC(=O)[C@@H]2Cc3ccccc3CN2)cc1	61
O=C(NN(c1ccccc1)c1ccccc1)c1ccc([N+](=O)[O-])o1	-83*
N#C/C(=N\Nc1cccc2ccccc12)c1nnc2n1CCCCC2	-71*
Cc1cc(C)c(C#N)c(SCc2cn3c(C)cccc3n2)n1	-104*
CC(=O)Nc1ccc(Nc2nc(-c3c(C)nc4ccccn34)cs2)cc1	87
NS(=O)(=O)c1ccc(NC(=O)/C=C/c2cccc(Cl)c2)cc1	-81*
Cc1cnc(NC(=O)c2ccncc2)s1	-65*
NNC(=S)Nc1ccccc1Cl	-185*
CCCN=Cc1sc2ccc(OCC)cc2c1O	-126*
COc1ccc(C2=NNC(c3cc(Cl)cc4c3OCOC4)C2)c(O)c1 (stereo not given)	-73*
COc1cc(C=C2C(=O)OC(C)(C)OC2=O)ccc1OCC(=O)Nc1ccccc1	-123*
O=C(CC(Nc1ccc(Cl)cc1)C(=O)O)c1ccccc1 (stereo not given)	-69*
O=C(Nc1cccc(Cl)c1)Nc1cccc(Cl)c1	-137*
SMILES	aSyn 5UTR act
Cc1ccccc1CNC(=O)Cc1ccccc1[N+](=O)[O-]	-96*
CC(C)c1ccc(CNNC(=O)c2ccccc2)cc1	-105*
COc1ccc(NC(=O)c2c(Cl)nc3ccccn23)cc1	-142*
N/C(=N\OC(=O)COc1ccc(Cl)cc1Br)c1cccnc1	-157*
CC(C)OC(=O)CC12CN(C)CC(CC(=O)OC(C)C)(CN(C)C1)C2=O	-98*
COc1ccc2sc(NCc3ccccc3)nc2c1	-112*
Cc1[nH]n(-c2ccccc2)c(=O)c1N=Nc1ccc2c(c1)OCO2	-214*
CC(=O)Nc1cccc(NC(=O)c2cc3ccccc3o2)c1	-92*
O=C1C(CSCc2ccccc2)NC(=S)N1c1ccccc1 (stereo not given)	-68*
Cc1ccc(NC(=S)NC(=O)c2ccc(F)cc2)cc1S(=O)(=O)Nc1cccc(Cl)c1	81
Cc1ccc(OCC(=O)N2CCc3ccccc32)cc1	-121*
CC1CCN(C(=S)NCCc2ccccc2)CC1	-138*
O=[n+]1c2c(n([O-])c3cc(F)c(N4CCCC4)cc31)CCCC2	-77*
Cc1cccc(/C(N)=N/OC(=O)C23CC4CC(CC(C4)C2)C3)c1	-114*
